INS-1E GSIS act – primary screen for activators of insulin secretion dependent on glucose, INS-1E cells, GLuc reporter luminescence; INS-1E GLuc reporter insulin secretion, 2-3 h; activation, % at 16.6 µM; actives 0.61% (n = 370,000); AID 743287;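 active means lowest replicate activation of at least 40%, so every replicate reaches that level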
Env fusion inh – inhibitors of HIV Env-mediated cell fusion; HeLa-JRFL Env/CEM21 cell fusion, luciferase; inhibition, % at 12.3 µM; actives 1.1% (n = 360,000); AID 651610;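 active means mean replicate inhibition score of at least 50 and every replicate individually at or above 50; inconclusive means only one of the two criteria met; inactive means mean below 50 and not all replicates reaching 50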
PAX8 reporter – PAX8 transcriptional activity inhibition; RMG-I TPO-luciferase reporter, SteadyGlo, 24 h; inhibition, % at 12.6 µM; actives 1.2% (n = 360,000);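 active means mean replicate inhibition at least 60% with every replicate also reaching 60%; inconclusive means only one of the two criteria is met; inactive means mean below 60% and not all replicates reaching 60%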;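 further: luciferase light reporting Pax8 driven TPO promoter activity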
F508del corr – CFTR F508del correction in bronchial cells. CFBE cells, YFP halide quenching; stimulated with forskolin plus potentiator P3; % fluorescence drop versus neutral controls. activity (quench increase), % at 7.58 µM. actives 0.36% (n = 350,000). AID 720511;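 active means mean added fluorescence quench of at least 8% versus neutral control, with both replicates also reaching 8%; inconclusive means only one of the mean or replicate conditions met; inactive means mean below 8% and not both replicates reaching 8%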;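 further: cells transiently co-express mutant CFTR-F508del with the halide-sensitive YFP; corrector assay measuring rescue of mutant channel to the surface after 24 h compound exposure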
EWS-Fli block – EWS/Fli transcriptional activity inhibition; A673 NR0B1-luciferase reporter, viability-normalised; inhibition, % at 12.6 µM; actives 0.67% (n = 350,000);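 active means mean inhibition of at least 50% after viability correction, with every replicate also passing that limit; inconclusive means mean reaches 50% but only one of two replicates passes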;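 further: firefly luciferase signal divided by Alamar Blue viability fluorescence both relative to DMSO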
PGC1a acetyl inh – PGC1a acetylation modulation, inhibitor mode. U2OS PGC1a acetylation, AlphaScreen anti-acetyl-lysine; with virally co-expressed GCN5 acetyltransferase. inhibition, % at 15.6 µM. actives 0.17% (n = 350,000);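 active means every replicate shows inhibition of at least 40%; inconclusive means mean inhibition at least 40% but some replicate below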
Numbers stand for hits; – = inactive; ? = inconclusive; · = no result given; [ ] = another dose, or the depositor's remark. Only some compounds are listed: those with a hit (about 2.7% of all), similar ones and a draw of the others.

SMILES	INS-1E GSIS act	Env fusion inh	PAX8 reporter	F508del corr	EWS-Fli block	PGC1a acetyl inh
CNC[C@H]1Oc2cc(C#CC3(O)CCCC3)ccc2S(=O)(=O)N([C@@H](C)CO)C[C@H]1C	–	·	–	–	–	–
Cn1nc(-c2ccccn2)nc2c(=O)n(C)c(=O)nc1-2	–	68	105	–	–	80
O=C(Nc1ccc(C(F)(F)F)cc1)Nc1ccc2c(c1)[C@H]1C[C@H](CC(=O)N3CCc4ccccc4C3)O[C@@H](CO)[C@H]1O2	–	–	–	–	–	–
COc1ccc(-c2c(-c3ccccc3)c(C(=O)C(=O)NCCCN(C)C)n3ccc4cc(OC)c(OC)cc4c23)cc1OC	–	–	–	–	85.7	–
CCOC(=O)c1nn(-c2ccccc2)c2nc(Nc3ccccc3)cc(=O)n12	78	·	·	·	·	–
C[C@@H](NC(=O)[C@@H]1[C@@H](CO)[C@@H]2Cn3c(ccc(-c4ccccc4)c3=O)[C@@H]2N1C)c1ccccc1	–	·	·	–	–	·
C[C@@H]1CN([C@@H](C)CO)C(=O)c2cc(-c3ccncc3)cnc2O[C@H]1CN(C)Cc1ccc(F)cc1	–	–	·	–	–	–
C[C@H](CO)N1C[C@H](C)[C@H](CN(C)C(=O)Nc2ccccc2)Oc2ncc(/C=C/c3ccccc3)cc2C1=O	–	·	·	–	–	–
CN1[C@@H]2Cn3c(ccc(-c4ccncc4)c3=O)[C@H]1[C@@H](C(=O)NCC1CCCCC1)[C@@H]2CO	–	·	–	–	–	·
CCN1/C(=C/c2ccc3cccc(C)c3[n+]2CC)Sc2ccccc21	–	59	·	·	·	–
CCCCCCCCN1C(=O)[C@H](CC(=O)NCc2cccc3ccccc23)C[C@@]2(C(=O)OCC)CCCC=C12	·	76	–	–	–	·
C[C@@H]1CCCCO[C@@H](CN(C)Cc2ccc(C(=O)Nc3ccccc3N)cc2)[C@@H](C)CN([C@H](C)CO)C(=O)c2cc(NS(=O)(=O)c3ccccc3)ccc2O1	–	·	–	–	–	–
O=C(CN(C(=O)c1ccc(Cl)cc1Cl)N1C(=O)C2C3C=CC(C3)C2C1=O)c1ccc(F)cc1 (stereo not given)	·	–	·	·	·	–
CC[n+]1ccc(/C=C/c2ccc(N(C)C)cc2)c2ccccc21	–	–	95	–	58	·
CCOc1ccc(CNC(=O)c2ccc(Sc3ccc(Cl)cc3)c(NC(C)=O)c2)cc1	–	–	–	·	·	·
Cn1c(C(=O)c2ccccc2[N+](=O)[O-])nc2ccccc21	–	–	–	8.6	–	·
C=CC[n+]1c(-c2ccc(OCC)cc2)csc1NNC(=O)Nc1ccccc1	–	61	·	·	·	–
CCOc1ccc(C(=O)NNC(=O)CCNC(=O)c2ccc(Br)cc2)cc1OC	–	–	–	21.2	–	–
CC(C)CCC(O)(CCC(C)C)C(=O)NN1CCCCC1	49	–	–	·	·	·
CCCNC(=O)N(C)C[C@H]1Oc2cc(-c3cncnc3)ccc2S(=O)(=O)N([C@@H](C)CO)C[C@H]1C	–	·	–	–	–	–
CO[C@H]1CN(C)C(=O)c2ccc(NC(=O)c3cc(C)on3)cc2OC[C@@H](C)N(C)C[C@@H]1C	–	–	–	–	–	–
COc1ccc(S(=O)(=O)N(C)C[C@@H]2Oc3ccc(NC(=O)C4CCCCC4)cc3CC(=O)N([C@@H](C)CO)C[C@@H]2C)cc1	–	65.7[16.7 µM]	–	–	–	–
COC(=O)c1c(NC(=O)CN2CCC3(O)CCCCC3C2c2ccc(OC)cc2OC)sc(C)c1C (stereo not given)	·	66	–	·	–	·
CCOC(=O)NC1CCc2cc(OC)c(OC)c(OC)c2-c2ccc(SC)c(=O)cc21 (stereo not given)	–	–	83	–	–	·
CC[n+]1c(/C=C/c2ccc(OC(C)=O)c(OC)c2)ccc2ccccc21	–	–	–	–	–	–
SMILES	INS-1E GSIS act	Env fusion inh	PAX8 reporter	F508del corr	EWS-Fli block	PGC1a acetyl inh
Cc1noc(C)c1NC(=O)NCC[C@@H]1CC[C@H](NC(=O)c2ccncc2)[C@H](CO)O1	–	–	–	–	–	–
O=C(c1cccnc1)N1C[C@@H]2[C@H](c3ccccc31)[C@@H](CO)N2C(=O)C1CCCCC1	–	·	–	–	–	–
O=C(NCCCc1nc2ccccc2[nH]1)c1cccs1	–	–	–	–	–	·
CCc1ccc(S(=O)(=O)/N=C2\C=C(Nc3ccc(C(=O)O)cc3)C(=O)c3ccccc32)cc1	–	73	93	–	–	·
CCOC(=O)c1sc(NC(=O)c2ccco2)nc1-c1ccccc1	–	–	–	–	–	–
COc1cccc(-c2nnc3sc(-c4ccccc4)nn23)c1	·	–	–	·	·	–
CCN(CC)CCCNC(=S)N1CCN(c2nc(-c3ccc(F)cc3)cs2)CC1	–	–	–	–	61	–
O=C(c1cc(COc2cccc3cnccc23)on1)N1CCCC(CCCO)C1 (stereo not given)	–	57	–	–	·	·
COC(=O)C1=C(C)N(Cc2ccccc2)C(=S)NC1c1ccc(Br)cc1 (stereo not given)	–	–	–	–	–	·
C[C@@H]1CN([C@H](C)CO)C(=O)Cc2cc(NC(=O)C3CC3)ccc2O[C@H]1CN(C)CC1CCCCC1	–	–	·	–	–	–
COC(=O)C1=C(C)N(Cc2ccc(F)cc2)C(=S)NC1c1ccc(Cl)cc1 (stereo not given)	–	59	–	–	–	·
O=c1[nH]nc(-c2ccc(NCCCO)c([N+](=O)[O-])c2)c2ccccc12	–	–	–	–	–	59
CC(=O)N(C)C[C@@H]1Oc2c(NS(C)(=O)=O)cccc2C(=O)N(C)C[C@@H]1C	–	·	·	·	·	·
COc1cc(OC)c(/C=C2\C(=O)Nc3ccccc32)c(OC)c1	·	–	–	–	56	·
CN(C)CCCNC(=O)C[C@H]1CC[C@@H]2[C@H](COc3ccc(NC(=O)c4ccccc4F)cc3C(=O)N2C)O1	–	·	–	–	–	–
COc1ccccc1NC(=O)N(C)C[C@@H]1OCc2cn(nn2)CCCC(=O)N([C@@H](C)CO)C[C@@H]1C	–	–	·	–	–	–
COc1ccc(S(=O)(=O)N[C@@H]2CC[C@@H](CC(=O)N3CCc4ccccc4C3)O[C@@H]2CO)cc1	–	–	–	–	–	–
O=C(Nc1cccc(S(=O)(=O)N2CCCCCC2)c1)c1cncc(Br)c1	·	55.7	–	–	–	–
Cc1ccc(S(=O)(=O)/N=C2/C=C(Sc3ncn[nH]3)C(=O)c3ccccc32)cc1	·	·	·	·	·	77
C[C@H](CO)N1C[C@H](C)[C@@H](CN(C)S(=O)(=O)c2ccccc2)OCCCC[C@H](C)Oc2ccc(NC(=O)Nc3ccc(C(F)(F)F)cc3)cc2C1=O	–	–	70	–	–	–
COC(=O)C1=C(C)N(Cc2cccc(C(F)(F)F)c2)C(=NCC2CC2)NC1c1cccc(F)c1 (stereo not given)	–	–	–	–	–	·

Source: PubChem BioAssay
